In PubChem BioAssay AID1347416 (National Center for Advancing Translational Sciences (NCATS), 2020):
Out of some 4,100 compounds screened, about 1,600 (39%) were called active. Not shown: some 25% with an inconclusive outcome. This is one part of the list. Values without a mark were called inactive. The call rests on the fitted dose curve; in most records, active means well fitted inhibition curve with a large enough effect; inconclusive means small, poorly fitted or top-dose-only effect; inactive means no such curve, though single readings can be large or run the other way.

test: qHTS Validation assay for Inhibitors of Plasmodium falciparum Dd2 growth in vitro; further: nearly all actives have a fitted effect of over 70% in size; conditions: P. falciparum Dd2 in RBCs, SYBR Green growth, 72 h; series mostly up to 28.7 µM; activity change, negative = inhibition: at the top concentration
Text: Malaria, a parasitic disease spread to humans through the bite of a Plasmodium infected Anopheles mosquito, continues to be a global health burden affecting millions of people, with an estimated 228 million cases and 405,000 deaths in 2018. Concerns about safety and limitations of current antimalarial treatments strongly emphasize the need to develop new therapeutic options. The scarce number of chemotypes and validated drug targets with efficacy against the liver stage, have hindered development of new antimalarials. To address this, a chemoprophylactic drug discovery effort was conducted through a combined phenotypic high-throughput asexual blood stage and liver stage screen, providing a robust foundation to identify liver-stage active lead chemotypes. Compounds were initially screened against Plasmodium falciparum Dd2 strain parasites using a in vitro SYBRGreen-1 based 72 hr proliferation assay to identify novel chemotypes to advance to liver stage assays. NIH/NCATS Early Translation Branch Assay Submitter (PI): Anton Simeonov Ph.D.
[…] Assay Protocol: PROTOCOL TABLE (as described by Inglese et al., 2007) SEQUENCE No. (e.g., 1, 2, 3, etc.); PARAMETER (e.g., Cells, Incubation, Reagent, etc.); VALUE; DESCRIPTION SEQUENCE, Parameter, Description 1; Reagent; 3 uL complete malaria growth medium, 1536 TC treated Black clear bottom plate 2; Controls; 23 nL positive control artesunate (300 nM final) to column 1; Neutral control DMSO to columns 2-4 3; Compound; 23 nL of compounds in dose response concentration (29 uM to 0.5 nM final) 4; Reagent; 5 uL malaria infected red blood cells (2.5% hematocrit final, 0.3% parasitemia 5; Time; 72 hours at 37C (5% O2, 5% CO2, 90% N2; 95% Rh) 6; Reagent; 2 uL lysis buffer/SYBRGreen-1, 25 sec shake immediately following dispense 7; Time; ~16 hours at 37C (5% O2, 5% CO2, 90% N2; 95% Rh) 8; Detector; EnVision (PerkinElmer) bottom read at 485/14nm excitation and 535/25 nm emission NOTES (numbers refer to sequence above): 1; Complete Malaria Growth Media: 1X RPMI-1640 w/L-glutamine, 5.5g/L Albumax II, 367 uM Hypoxanthine, 25 mM HEPES, 0.25% Sodium Bicarbonate, 35 uM Gentamicin sulfate 2; Controls were added using the Kalypsis Pintool (Wako USA) equipped with 1536 pinhead 3; Compounds were added in a 7-point, titration with a high final concentration of 29 uM by Pintool from seven inter-plate titrations of library plates and two DMSO control plates at the beginning and end (see Yasgar et al., 2008). 4; Red blood cells infected with Plasmodium falciparum Dd2 parasites were used. 6; Lysis buffer: 20 mM Tris-HCl, 10 mM EDTA, 0.16% Saponin, 1.6% Triton-X, 10X SYBR Green. REFERENCE: Inglese J, Shamu CE, Guy RK. 2007. Reporting data from high-throughput screening of small-molecule libraries. Nat Chem Biol. doi:10.1038/nchembio0807-438 Yasgar A, Shinn P, Jadhav A, Auld D, Michael S, Zheng W, Austin CP, Inglese J, Simeonov A. 2008. Compound Management for Quantitative High-Throughput Screening. J Lab Autom 13:79-89. doi:10.1016/j.jala.2007.12.004
On the % scale 0 is the no-effect control and ±100 the full control effect; potency means the concentration at half of the fitted maximal effect.

| Structure (SMILES) | Potency | activity change, negative = inhibition |
| --- | --- | --- |
| CCNc1ncnc2sc3c(c12)CCN(Cc1ccc[nH]1)C3 |  | -12.8% |
| Cc1cccc(CNC(=O)c2cc3c(N4CCSCC4)nc(C)cn3n2)c1 |  | -2.01% |
| O=C1NC(=NC2CCCCC2)C2(CCN(Cc3ccccc3)C2)N1c1cc(F)cc(F)c1 (stereo unspecified) | 4.22 µM (active) |  |
| Nc1nc(C2CC(NC(=O)c3csc4c3CCCC4)C2)cc(=O)[nH]1 (stereo unspecified) |  | 19.5% |
| Cc1cc(Nc2cccc(C(F)(F)F)c2)nc2ccc(NC(=O)c3cncc(Br)c3)cc12 | 2.37 µM (active) |  |
| CCOc1ccccc1C(=O)N1CC(=O)Nc2ccc(Cl)cc2C1c1ccccc1 (stereo unspecified) | 9.44 µM (active) |  |
| CCN(CC)CCn1c(=N)n(CC(=O)c2ccc(Br)s2)c2ccccc21 | 5.31 µM (active) |  |
| COc1cccc(NC(=O)N[C@H]2C[C@@H](c3nc(C)no3)N(C)C2)c1 | 17.2 µM (active) |  |
| CCN1CCN(C(=O)c2ccc3c(c2)N(Cc2c(F)cccc2Cl)C(=O)c2ccccc2S3)CC1 | 0.0084 µM (active) |  |
| Cc1cccn2c(=O)c3cc(C(=O)NCCc4ccc(S(N)(=O)=O)cc4)n(C)c3nc12 |  | 52.4% |
| CNC(=O)c1[nH]nc2c1CCc1cc(OC)ccc1-2 |  | -19.9% |
| CC1=C[C@@H](CNC(C)C)[C@H](C(C)C)C[C@H]1Cc1nnc(C(C)(C)C)o1 |  | -18.7% [at 43.1 µM] |
| Nc1nc(N)c2cc(Sc3ccc4ccccc4c3)ccc2n1 | 1.33 µM (active) |  |
| COc1ccccc1NC(=O)CN1CCN(C2c3ccccc3-c3ccccc32)CC1 | 15 µM (active) |  |
| Cn1c(-n2cccc2)c(-c2c(-c3ccc(F)cc3)[nH]c3c2c(=O)n(C)c(=O)n3C)c(=O)n(C)c1=O |  | 45.5% |
| CS(=O)(=O)N1CCC(OC2CCN(C(=O)Nc3cc(F)ccc3F)CC2)CC1 |  | 11.4% |
| CCCc1noc(-c2ccn3c(CNC(=O)c4ccc(OC)cc4)nnc3c2)n1 |  | -13.4% |
| COc1ccc2cc1Nc1ccc(cc1)C[C@H](NCc1ccc(C)o1)C(=O)N(C)[C@H](C(=O)NCCC(C)C)C2 | 5.96 µM (active) |  |
| O=C1CC(c2ccccc2)N(C(=O)CNC(=O)c2[nH]nc3c2CCc2ccccc2-3)CCCCCCN1 (stereo unspecified) | 2.99 µM (active) |  |
| CCc1nc(CN(C)C(C(=O)O)c2ccc(C(C)(C)C#N)cc2)no1 (stereo unspecified) |  | 43.9% |
| N=c1c2c(n(Cc3ccc(F)cc3)c3c1CCC3)CCCC2 | 2.99 µM (active) |  |
| CN(C(=O)Cn1c(=O)n(Cc2ccc(C(=O)NCc3ccc4c(c3)OCO4)cc2)c(=O)c2ccccc21)c1ccccc1 |  | 6.13% |
| CN1CCN(C(=O)C2(N(C)CCc3ccccc3)Cc3ccccc3C2)CC1 | 2.66 µM (active) |  |

| Structure (SMILES) | Potency | activity change, negative = inhibition |
| --- | --- | --- |
| CN(C)C[C@@H]1CN(c2ccncn2)C[C@H]1NC(=O)c1cnco1 |  | 16.3% |
| CCCCN(C(=O)c1ccco1)c1nnc(-c2cc(OC)c(OC)c(OC)c2)s1 | 2.99 µM (active) |  |
| S=C(NCc1ccccc1)N1CCn2cccc2C1c1cccnc1 (stereo unspecified) | 9.44 µM (active) |  |
| CCOc1ccc(NC(=O)CN2C(=O)NC(C)(c3ccc(OC(F)F)cc3)C2=O)cc1 (stereo unspecified) | 9.44 µM (active) |  |
| COCCOc1cc(-c2noc([C@@H]3CCCN3CC3CC3)n2)ccn1 | 15.3 µM (active) |  |
| Cc1ccccc1OCC(=O)Nc1ccccc1C(=O)OCc1cc(=O)n2ccsc2n1 |  | 39% |
| Cc1noc2c(NC3CCN(C)CC3)cc(-c3cccc(C(F)(F)F)c3)nc12 | 13.7 µM (active) |  |
| c1ccc(-c2noc(-c3cncnc3NC3CCCCCC3)n2)cc1 |  | 23.1% |
| COC(=O)[C@H](Cc1ccc(OC)cc1)NC(=O)[C@H]1CN(C(=O)c2ccc(N(C)C)cc2)CCN1C(=O)C1CCCCC1 | 0.668 µM (active) |  |
| CNC(=O)[C@@H]1CN(C(=O)c2cc(OC)cc(OC)c2)C[C@H]1COC |  | 15.4% |
| COc1ccccc1CN1CCn2c(nn(-c3ccc([N+](=O)[O-])cc3)c2=O)C1 | 5.96 µM (active) |  |
| COCc1nc(C2CC(NC(=O)c3cc(-c4ccsc4)n[nH]3)C2)cc(=O)[nH]1 (stereo unspecified) |  | 27.8% |
| COc1ccc(CN2CC[C@H](c3nnc(-c4ccccc4F)o3)C2)cc1 |  | 6.78% [at 43.1 µM] |
| NCCc1cccc(CN2CCCC(COc3ccccc3F)C2)c1 (stereo unspecified) | 2.66 µM (active) |  |
| c1ccc(Oc2nc(-c3ccccn3)nc3ccccc23)cc1 | 7.5 µM (active) |  |
| Cc1ccc(C)n1-c1nnc(N2CCCC(C(=O)NCc3ccccc3)C2)s1 (stereo unspecified) |  | -8.48% |
| CCCNCC(O)COc1ccccc1C(=O)CCc1ccccc1 (stereo unspecified) | 0.842 µM (active) |  |
| O=C1C=C(c2cccc(CO)c2)C[C@@H](c2ccc(Cl)cc2)C1 | 3.76 µM (active) |  |
| CCOc1ccc(NC2=C(OC)C(=O)c3ccccc3C2=O)cc1 | 0.376 µM (active) |  |
| O=C(CCc1nc2cccnc2n1Cc1ccccc1)NCc1cccc(Cl)c1 |  | 12.7% |
| CCC(C)NC(=O)c1cc2c(Cl)nc3ccc(C)cc3c2s1 (stereo unspecified) |  | -5.46% |
| COc1cccc(C2Cn3nnc(-c4nc(-c5ccccc5Br)no4)c3CO2)c1 (stereo unspecified) |  | -18.1% |
| CCC(C(=O)Nc1nc(C)c(C)s1)c1ccccc1 (stereo unspecified) |  | -13.3% |
